According to PubChem BioAssay:
For some of these results: Entries with a potency or affinity are not part of this list. Activity calls are given as the source filed them. Unless noted, no rule for the calls is given here.

What was measured:
[1] = antimalarial activity against Dd2 strain (AID 2302;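 active = growth inhibition above 50% at the single 2 µM test dose, taken to imply half-maximal potency below 2 µM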;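 also: 0% = DMSO untreated growth and 100% = chloroquine plus artemisinin killed control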); settings: P. falciparum Dd2 in RBCs, LDH growth readout, 72 h; at 2 µM; active compounds read high
[2] = HepG2 cytotoxicity, primary screen, cytotoxicity control for P. falciparum antimalarial project, cell-based, ATP luminescence (AID 2303;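 active = inhibition above 50%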;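 also: 0% = DMSO wells and 100% = digitonin-killed cells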); settings: HepG2 viability, 24-48 h, at 10 µM, active compounds read high
[3] = molecular target: L-lactate dehydrogenase (Plasmodium falciparum (isolate CDC / Honduras)) (UniProt Q27743); assay: PfLDH activity inhibition – cell lysate, 3D7 strain, counter-screen for P. falciparum growth inhibition project (AID 2304);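 also: 0% = vehicle and 100% = reference inhibitor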; settings: P. falciparum 3D7 crude extract, LDH APAD/NBT absorbance; at 2 µM; active compounds read high
Sequence of L-lactate dehydrogenase (Plasmodium falciparum (isolate CDC / Honduras)) (Q27743 whole entry, looked up): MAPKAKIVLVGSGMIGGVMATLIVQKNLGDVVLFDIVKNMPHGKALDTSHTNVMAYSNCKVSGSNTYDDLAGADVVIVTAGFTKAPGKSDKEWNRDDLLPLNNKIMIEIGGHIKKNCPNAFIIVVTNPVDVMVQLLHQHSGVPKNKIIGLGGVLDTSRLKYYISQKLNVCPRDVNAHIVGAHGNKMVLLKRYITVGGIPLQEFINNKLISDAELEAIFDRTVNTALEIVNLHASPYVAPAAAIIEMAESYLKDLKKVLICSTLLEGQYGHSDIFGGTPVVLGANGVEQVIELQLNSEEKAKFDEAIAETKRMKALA

[4] = inhibition of 3D7 malaria parasite growth – strain 3D7 (AID 2306);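 also: 0% = DMSO wells and 100% = chloroquine plus artemisinin control wells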; settings: P. falciparum 3D7 erythrocytic growth, LDH absorbance, 72 h; at 2 µM; active compounds read high
[5] = molecular target: Calcium-dependent protein kinase 1 (Plasmodium falciparum (isolate 3D7)) (UniProt P62344); assay: PfCDPK1 kinase inhibitors, biochemical, TCAMS library (AID 1159585; cut-off not given, nearly all actives have IC50 up to about 0.98 µM;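 also: inhibitors leave more ATP so luminescence rises with inhibition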); settings: recombinant PfCDPK1, Kinase-Glo ATP depletion luminescence
Sequence of Calcium-dependent protein kinase 1 (Plasmodium falciparum (isolate 3D7)) (P62344 whole entry, looked up): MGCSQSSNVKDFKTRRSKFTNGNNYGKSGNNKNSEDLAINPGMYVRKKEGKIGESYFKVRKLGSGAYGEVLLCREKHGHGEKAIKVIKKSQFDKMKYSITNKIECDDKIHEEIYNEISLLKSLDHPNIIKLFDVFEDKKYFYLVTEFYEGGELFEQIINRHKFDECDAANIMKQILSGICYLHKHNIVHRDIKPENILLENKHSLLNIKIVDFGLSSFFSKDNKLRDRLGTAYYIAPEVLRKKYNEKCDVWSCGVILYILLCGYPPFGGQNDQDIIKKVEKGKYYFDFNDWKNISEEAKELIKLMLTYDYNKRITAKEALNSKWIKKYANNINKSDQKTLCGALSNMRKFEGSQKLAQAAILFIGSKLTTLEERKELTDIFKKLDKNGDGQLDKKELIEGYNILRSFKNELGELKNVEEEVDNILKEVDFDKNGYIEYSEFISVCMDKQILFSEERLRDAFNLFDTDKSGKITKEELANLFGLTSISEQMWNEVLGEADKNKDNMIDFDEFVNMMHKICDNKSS

[6] = molecular target: Plasmodium falciparum protein kinase 6 (PK6, PF3D7_1337100) (UniProt Q8IDW1); assay: PfPK6 kinase inhibitors, biochemical, TCAMS library (AID 1159586); settings: recombinant PfPK6, Kinase-Glo ATP depletion luminescence
Sequence of Plasmodium falciparum protein kinase 6 (PK6, PF3D7_1337100) (Q8IDW1 1-305): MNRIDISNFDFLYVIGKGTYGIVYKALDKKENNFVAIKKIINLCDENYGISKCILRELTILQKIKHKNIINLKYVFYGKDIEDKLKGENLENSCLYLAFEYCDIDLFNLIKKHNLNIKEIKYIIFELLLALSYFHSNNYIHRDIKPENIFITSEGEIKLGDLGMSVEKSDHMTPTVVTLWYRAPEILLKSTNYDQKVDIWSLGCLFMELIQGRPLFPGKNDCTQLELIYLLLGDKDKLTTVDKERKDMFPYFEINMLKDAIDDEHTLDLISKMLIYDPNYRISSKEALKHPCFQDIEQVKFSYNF

[7] = molecular target: Protein kinase 7 (PK7), Plasmodium falciparum 3D7 (PF3D7_0213400) (UniProt Q7YTF7); assay: inhibition of Plasmodium PK7 catalytic activity – biochemical, TCAMS antimalarial set, Kinase-Glo luminescence (AID 1159587); settings: recombinant PfPK7, Kinase-Glo ATP depletion luminescence
Sequence of Protein kinase 7 (PK7), Plasmodium falciparum 3D7 (PF3D7_0213400) (Q7YTF7 1-343): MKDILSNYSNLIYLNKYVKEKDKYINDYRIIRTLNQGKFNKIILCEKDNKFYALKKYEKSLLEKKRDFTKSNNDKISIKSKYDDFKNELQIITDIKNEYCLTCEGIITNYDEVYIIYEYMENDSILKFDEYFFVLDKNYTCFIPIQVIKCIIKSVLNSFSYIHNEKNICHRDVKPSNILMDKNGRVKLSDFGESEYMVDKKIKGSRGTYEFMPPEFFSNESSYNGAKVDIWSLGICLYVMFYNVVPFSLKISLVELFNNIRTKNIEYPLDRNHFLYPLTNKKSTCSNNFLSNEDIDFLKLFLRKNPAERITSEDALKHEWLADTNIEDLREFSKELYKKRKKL

[8] = molecular target: Calcium-dependent protein kinase 4 (Plasmodium falciparum (isolate 3D7)) (UniProt Q8IBS5); assay: PfCDPK4 kinase inhibitors, biochemical, TCAMS library (AID 1159588; cut-off not given, nearly all actives have IC50 up to about 0.91 µM); settings: recombinant PfCDPK4, Kinase-Glo ATP depletion luminescence
Sequence of Calcium-dependent protein kinase 4 (Plasmodium falciparum (isolate 3D7)) (Q8IBS5 whole entry, looked up): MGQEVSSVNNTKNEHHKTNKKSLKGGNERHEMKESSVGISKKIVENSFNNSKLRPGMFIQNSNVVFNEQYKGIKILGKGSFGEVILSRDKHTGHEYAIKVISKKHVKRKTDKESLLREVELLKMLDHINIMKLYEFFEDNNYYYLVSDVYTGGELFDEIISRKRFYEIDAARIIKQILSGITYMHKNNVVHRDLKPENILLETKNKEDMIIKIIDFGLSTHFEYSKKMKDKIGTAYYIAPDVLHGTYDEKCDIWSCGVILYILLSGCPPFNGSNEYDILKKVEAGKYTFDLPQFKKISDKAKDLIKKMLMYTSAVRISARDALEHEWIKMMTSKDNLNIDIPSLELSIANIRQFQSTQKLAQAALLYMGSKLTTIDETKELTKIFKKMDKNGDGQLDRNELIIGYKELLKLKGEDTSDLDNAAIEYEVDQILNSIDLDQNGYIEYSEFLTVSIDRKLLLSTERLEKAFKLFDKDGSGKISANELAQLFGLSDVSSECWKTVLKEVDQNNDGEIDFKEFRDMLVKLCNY

CNC(=O)c1cc(S(=O)(=O)N2CCN(c3ccccn3)CC2)c(C)s1
active: growth inhibition [1] 52% | growth inhibition [4] 91%
inactive: inhibition [2] -2% | inhibition [3] -1% | outcome [5] | outcome [6] | outcome [7] | outcome [8]

Cc1ccc(O)cc1Nc1ccnc2cc(-c3ccncc3)ccc12
active: growth inhibition [1] 84% | growth inhibition [4] 100%
inactive: inhibition [2] 16% | inhibition [3] 6% | outcome [5] | outcome [6] | outcome [7] | outcome [8]

COc1cc(-c2nc(-c3ccccc3)c(-c3ccccc3)[nH]2)cc(OC)c1O
inactive: inhibition [2] 5% | inhibition [3] -2% | outcome [5] | outcome [6] | outcome [7] | outcome [8]
active: growth inhibition [1] 90% | growth inhibition [4] 100%

COc1ccc(CN(C)Cc2ccc(NC(=O)c3cccc4c(=O)c5cccc(C)c5[nH]c34)cc2)cc1OC
inactive: growth inhibition [1] 22% | inhibition [2] 7% | inhibition [3] -2% | outcome [5] | outcome [6] | outcome [7] | outcome [8]
active: growth inhibition [4] 92%

N#Cc1cccc(C(=O)Nc2ccc(-c3cccc(CN4CCC(O)CC4)c3)cc2)c1
active: growth inhibition [1] 68% | growth inhibition [4] 100%
inactive: inhibition [2] 33% | inhibition [3] 7% | outcome [5] | outcome [6] | outcome [7] | outcome [8]

CC(=O)Nc1ccc(OCCCCN(Cc2ccccc2OC(F)(F)F)c2ccc(C(F)(F)F)c(C#N)c2)c(Cl)c1
active: growth inhibition [1] 96% | growth inhibition [4] 89%
inactive: inhibition [2] 11% | inhibition [3] -2% | outcome [5] | outcome [6] | outcome [7] | outcome [8]

Clc1ccccc1C=NNc1ccnc2ccccc12
active: growth inhibition [1] 50% | growth inhibition [4] 100%
inactive: inhibition [2] 25% | inhibition [3] -3% | outcome [5] | outcome [6] | outcome [7] | outcome [8]

Cc1c(C)c2c(c(C)c1O)CCC(C)(CCC(=O)O)O2 (stereo not given)
inactive: growth inhibition [1] -4% | inhibition [2] 8% | inhibition [3] 0% | outcome [5] | outcome [6] | outcome [7] | outcome [8]
active: growth inhibition [4] 96%

CCCN(c1ccc(C(F)(F)F)cc1[N+](=O)[O-])S(=O)(=O)C(c1ccccc1)c1ccc(C(F)(F)F)cc1[N+](=O)[O-] (stereo not given)
active: growth inhibition [4] 94%
inactive: growth inhibition [1] 49% | inhibition [2] -11% | inhibition [3] 1% | outcome [5] | outcome [6] | outcome [7] | outcome [8]

O=C(NCCc1ccccc1)N(Cc1cccc(-c2ccc(CNCCc3ccccc3)cc2)c1)C1CCN(Cc2ccccc2)CC1
active: growth inhibition [1] 91% | inhibition [2] 94% | growth inhibition [4] 90%
inactive: inhibition [3] -5% | outcome [5] | outcome [6] | outcome [7] | outcome [8]

CC(C)OCCCNC(=O)c1nc(-c2cccc(C(F)(F)F)c2)sc1C(C)C
inactive: growth inhibition [1] 34% | inhibition [2] -7% | inhibition [3] -8% | outcome [5] | outcome [6] | outcome [7] | outcome [8]
active: growth inhibition [4] 94%

CCOC(=O)c1c(C)n(-c2ccc(Cl)cc2)c2ccc(OC(=O)C=Cc3ccccc3)cc12
active: growth inhibition [1] 92% | growth inhibition [4] 99%
inactive: inhibition [2] 3% | inhibition [3] -2% | outcome [5] | outcome [6] | outcome [7] | outcome [8]

Cn1nc(C(=O)N2CCC(c3[nH]ncc3Cc3ccccc3)CC2)c2ccccc2c1=O
active: growth inhibition [1] 95% | growth inhibition [4] 95%
inactive: inhibition [2] 5% | inhibition [3] -2% | outcome [5] | outcome [6] | outcome [7] | outcome [8]

Fc1ccc2nc(-c3ccc(-c4ccc(CN5CCN(CCN6CCOCC6)CC5)cc4)s3)[nH]c2c1
inactive: inhibition [2] 39% | inhibition [3] -3% | outcome [5] | outcome [6] | outcome [7] | outcome [8]
active: growth inhibition [1] 98% | growth inhibition [4] 99%

Cc1cccc2[nH]c(-c3ccc(-c4ccc(NC(=O)NCc5ccc(F)cc5)cc4)cc3)nc12
active: growth inhibition [1] 99% | inhibition [2] 70% | growth inhibition [4] 100%
inactive: inhibition [3] -3% | outcome [5] | outcome [6] | outcome [7] | outcome [8]

CC(=O)Nc1ccc(C(=O)Nc2cccc(-c3ccc(-c4nc5ccccc5[nH]4)cc3)c2)cn1
active: growth inhibition [1] 93% | growth inhibition [4] 100%
inactive: inhibition [2] 12% | inhibition [3] 0% | outcome [5] | outcome [6] | outcome [7] | outcome [8]

CCOc1cc(C)ccc1C1CCN(CCCCNC(=O)c2nc(-c3ccc(C(F)(F)F)cc3)[nH]c2C)CC1
inactive: inhibition [2] 30% | inhibition [3] -5% | outcome [5] | outcome [6] | outcome [7] | outcome [8]
active: growth inhibition [1] 98% | growth inhibition [4] 100%

CCOc1ccc2nc(C)cc(NN=Cc3cccc(C)n3)c2c1
active: growth inhibition [1] 73% | growth inhibition [4] 99%
inactive: inhibition [2] 6% | inhibition [3] 0% | outcome [5] | outcome [6] | outcome [7] | outcome [8]

N#Cc1cccc(Nc2nccc(NCC(O)c3ccccc3C(F)(F)F)n2)c1 (stereo not given)
inactive: growth inhibition [1] 39% | inhibition [2] 36% | inhibition [3] 3% | outcome [5] | outcome [6] | outcome [7] | outcome [8]
active: growth inhibition [4] 98%

N#Cc1cccc(NC(=O)Nc2ccc3c(c2)CN(Cc2c[nH]c4ncccc24)C3)c1
active: growth inhibition [4] 99%
inactive: growth inhibition [1] 12% | inhibition [2] 0% | inhibition [3] 5% | outcome [5] | outcome [6] | outcome [7] | outcome [8]
